Assay [1] can be described thus: optical density shifts of acrAB sulA E. coli – strain DRC41, OD650, 48 h, E. coli filamentation inducer project, primary screen (AID 1152).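 Note: E. coli MC1000 strain DRC41 lacking acrAB efflux pump and sulA.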 The note with it: higher = more signal, called active from +8 up or from −8 down.
Assay [2] can be described thus: probe aLefty1 binding on compound microarray – biochemical, small-molecule microarray, 635/667 nm fluorescence, primary screen (AID 1153).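 Note: score merges spot fluorescence with signal-to-noise ratio from the scanned slide images.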 Conditions: higher = more signal.
Assay [3] in a line: plasmodial surface anion channel blockers, osmotic lysis – cell-based, P. falciparum Indochina, OD700, 1 h, primary screen (AID 1154). The note with it: P. falciparum Indochina infected RBC osmotic lysis, higher = more signal, called active from +8 up or from −8 down.
Assay [4] can be described thus: plasmodial surface anion channel blockers, osmotic lysis – cell-based, P. falciparum Indochina, OD700, 2 h, primary screen (AID 1155).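 Note: lysis reports solute entry through the parasite surface anion channel PSAC.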 The note with it: P. falciparum Indochina infected erythrocytes, higher = more signal, called active from +8 up or from −8 down.
Assay [5] in a line: changes in parasitized red cell lysis, either direction – P. falciparum Indochina, OD700, 3 h, PSAC antagonist project, primary screen (AID 1156). The note with it: P. falciparum-infected erythrocytes, osmotic lysis, higher = more signal, called active from +8 up or from −8 down.
The nature of assay [6]: plasmodial surface anion channel blockers, osmotic lysis – cell-based, P. falciparum Indochina, OD700, 18 h, primary screen (AID 1157). Conditions: P. falciparum Indochina infected erythrocytes, osmotic lysis OD700, 18 h; higher = more signal, called active from +8 up or from −8 down.
The nature of assay [7]: S6 kinase pathway phospho-S6 level changes – cell-based, A549, cytoblot, luminescence, serum-stimulated, primary screen (AID 1158).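 Note: serum-stimulated A549 lung adenocarcinoma cells; signal is phosphorylated S6 detected by cytoblot immunostaining with HRP secondary.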 The note with it: 5 h, higher = more signal.
For assay [8], the target named is NADPH oxidase 2 (Homo sapiens) (UniProt P04839). Briefly: compounds shifting NOX2 Amplex Red fluorescence – cell-based, HEK293-NOX2, PMA-stimulated, NOX inhibitor project, primary screen (AID 1159). Note: test concentration not given here. Conditions: 45 min, higher = more signal, called active from +8 up or from −8 down.
NADPH oxidase 2 (Homo sapiens), sequence (P04839 whole entry, looked up): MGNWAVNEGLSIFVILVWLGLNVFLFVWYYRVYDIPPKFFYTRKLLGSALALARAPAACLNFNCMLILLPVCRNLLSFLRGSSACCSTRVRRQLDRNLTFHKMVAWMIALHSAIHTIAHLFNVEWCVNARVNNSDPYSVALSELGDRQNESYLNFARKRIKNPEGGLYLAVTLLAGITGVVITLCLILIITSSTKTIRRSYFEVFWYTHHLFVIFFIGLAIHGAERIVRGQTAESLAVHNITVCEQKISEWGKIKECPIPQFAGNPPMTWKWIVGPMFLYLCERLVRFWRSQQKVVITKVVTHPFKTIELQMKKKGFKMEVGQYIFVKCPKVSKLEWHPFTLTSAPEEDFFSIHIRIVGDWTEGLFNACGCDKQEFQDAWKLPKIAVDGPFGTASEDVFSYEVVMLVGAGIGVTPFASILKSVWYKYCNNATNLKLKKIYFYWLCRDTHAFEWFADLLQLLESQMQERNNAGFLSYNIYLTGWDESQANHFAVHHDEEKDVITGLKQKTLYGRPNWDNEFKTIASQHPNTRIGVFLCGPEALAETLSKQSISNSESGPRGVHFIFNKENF
For assay [9], the target named is NADPH oxidase 4 (Homo sapiens) (UniProt Q9NPH5). Nature of the assay: compounds shifting NOX4 Amplex Red fluorescence – cell-based, HEK293-NOX4, tetracycline-induced, NOX inhibitor project, primary screen (AID 1160). The note with it: HEK293-NOX4, Amplex Red H2O2 fluorescence, 45 min; higher = more signal, called active from +8 up or from −8 down.
NADPH oxidase 4 (Homo sapiens), sequence (Q9NPH5 whole entry, looked up): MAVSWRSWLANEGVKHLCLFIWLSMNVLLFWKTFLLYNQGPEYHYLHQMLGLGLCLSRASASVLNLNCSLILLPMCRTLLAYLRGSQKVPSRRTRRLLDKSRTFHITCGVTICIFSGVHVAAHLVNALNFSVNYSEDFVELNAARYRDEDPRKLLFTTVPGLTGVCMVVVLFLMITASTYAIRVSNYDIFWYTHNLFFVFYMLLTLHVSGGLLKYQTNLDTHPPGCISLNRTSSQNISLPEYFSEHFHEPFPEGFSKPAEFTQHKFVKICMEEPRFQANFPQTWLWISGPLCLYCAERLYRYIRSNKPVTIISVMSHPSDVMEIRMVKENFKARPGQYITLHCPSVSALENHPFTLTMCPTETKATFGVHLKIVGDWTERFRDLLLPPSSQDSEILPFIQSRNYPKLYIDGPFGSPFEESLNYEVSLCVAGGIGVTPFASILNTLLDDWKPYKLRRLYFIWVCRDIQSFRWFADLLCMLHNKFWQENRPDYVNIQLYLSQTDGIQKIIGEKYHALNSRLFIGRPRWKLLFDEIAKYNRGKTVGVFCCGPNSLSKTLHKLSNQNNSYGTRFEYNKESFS
Assay [10] has as its target NADPH oxidase 5 (Homo sapiens) (UniProt Q96PH1). Nature of the assay: compounds shifting NOX5 Amplex Red fluorescence – cell-based, HEK293-NOX5, NOX inhibitor project, primary screen (AID 1161). The note with it: HEK293-NOX5, ionomycin, 45 min, higher = more signal.
Assay [11] is described as follows: compound effects on lung adenocarcinoma cell viability – A549, calcein-AM fluorescence, 48 h, basal, profiling panel (AID 1162). Note: test concentration not given here. Conditions: higher = more signal.
Assay [12] is described as follows: compound effects on differentiated 3T3-L1 adipocyte viability – cell-based, 3T3-L1 adipocytes, calcein-AM fluorescence, 48 h, basal, profiling panel (AID 1163). Note: test concentration not given here. Conditions: 3T3-L1 adipocytes viability, higher = more signal.
The nature of assay [13]: compound effects on hepatocellular carcinoma cell viability – HepG2, calcein-AM fluorescence, 48 h, basal, profiling panel (AID 1164). Note: test concentration not given here. The note with it: higher = more signal.
The nature of assay [14]: compound effects on multiple myeloma cell viability – MM1S, calcein-AM fluorescence, 48 h, basal, profiling panel (AID 1165). Note: test concentration not given here. Conditions: higher = more signal.
Assay [15] in a line: calcein-AM signal in unstimulated myeloma cells – cell-based, calcein-AM fluorescence, 48 h, PK04 Diversity Set, profiling panel (AID 1166).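 Note: cells grown under basal conditions without added stimulus; test concentration not given here.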 Conditions: RPMI8226 myeloma viability, higher = more signal.
The nature of assay [16]: JC-1 mitochondrial signal, unstimulated HepG2 cells – cell-based, JC-1 fluorescence, 24 h, 100 nL compound, profiling panel (AID 1167). Note: test concentration not given here. The note with it: HepG2 mitochondrial potential, higher = more signal.
Assay [17] in a line: JC-1 mitochondrial signal, unstimulated adipocytes – cell-based, JC-1 fluorescence, 3T3-L1 adipocytes, 24 h, 100 nL compound, profiling panel (AID 1168). Note: test concentration not given here. The note with it: JC-1 mitochondrial fluorescence, higher = more signal, called active from +8 up or from −8 down.
Assay [18] is described as follows: JC-1 mitochondrial signal, unstimulated myeloma cells – cell-based, JC-1 fluorescence, RPMI8226, 24 h, 100 nL compound, profiling panel (AID 1169). Note: test concentration not given here. The note with it: JC-1 mitochondrial potential fluorescence, higher = more signal.
A short description of assay [19]: JC-1 mitochondrial signal, unstimulated MM1S myeloma – cell-based, JC-1 fluorescence, 24 h, 100 nL compound, profiling panel (AID 1170). Note: test concentration not given here. Conditions: MM1S mitochondrial potential, higher = more signal.
Assay [20] is described as follows: resazurin metabolic signal in A549 cells – cell-based, resazurin fluorescence, 24 h, PK04 Diversity Set, profiling panel (AID 1171). Note: test concentration not given here. Conditions: A549 viability, higher = more signal, called active from +8 up or from −8 down. For orientation: Alamar Blue is a resazurin reagent that responds to reducing activity.

The source made the active and inactive calls.

NADPH oxidase 5 (Homo sapiens), sequence (Q96PH1 whole entry, looked up): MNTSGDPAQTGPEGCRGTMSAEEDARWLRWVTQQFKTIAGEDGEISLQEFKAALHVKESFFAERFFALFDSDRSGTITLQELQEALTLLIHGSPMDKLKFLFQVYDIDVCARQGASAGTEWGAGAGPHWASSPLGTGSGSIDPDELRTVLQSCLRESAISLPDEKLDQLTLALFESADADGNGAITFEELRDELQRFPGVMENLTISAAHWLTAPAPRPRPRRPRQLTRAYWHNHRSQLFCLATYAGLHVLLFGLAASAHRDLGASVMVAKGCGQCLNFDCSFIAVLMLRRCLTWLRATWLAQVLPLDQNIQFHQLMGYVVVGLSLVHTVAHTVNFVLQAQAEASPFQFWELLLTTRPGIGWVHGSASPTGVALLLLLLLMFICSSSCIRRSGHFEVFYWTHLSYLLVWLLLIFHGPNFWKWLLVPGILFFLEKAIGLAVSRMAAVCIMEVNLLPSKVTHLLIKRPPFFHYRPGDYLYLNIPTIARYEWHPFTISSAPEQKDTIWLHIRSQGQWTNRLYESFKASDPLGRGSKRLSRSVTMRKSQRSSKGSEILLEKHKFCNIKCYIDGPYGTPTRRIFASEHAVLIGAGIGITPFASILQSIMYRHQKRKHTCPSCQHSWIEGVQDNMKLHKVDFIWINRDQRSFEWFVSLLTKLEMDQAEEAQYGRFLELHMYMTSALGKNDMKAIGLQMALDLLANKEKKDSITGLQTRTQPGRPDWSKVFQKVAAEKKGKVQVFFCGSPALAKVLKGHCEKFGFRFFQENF

For the compound `CCc1cc2c(nc1CC)CCN(CCC(C)=NO[C@@H](C)c1cc(-c3c(C)cc(C)cc3C)no1)C2`, the z-score is 0.187 (inactive) in assay [1]; 4.75 (inactive) in assay [3]; 0.445 (inactive) in assay [4]; 1.41 (inactive) in [5]; 0.514 (inactive) in [6]; 0.549 in assay [7]. The z-score was -2.21 (inactive) in [8]; -0.321 (inactive) in [9]; -2.75 in [10]; 1.9 in assay [11]; 0.704 in assay [12]; 1.48 in assay [13]. Moreover, the z-score in assay [14] is -2.96; in assay [15], -1.59; in [16], 5.47; in assay [17], 0.0344 (inactive); in assay [18], 0.0876; in assay [19] it was -0.769. For the same compound, the z-score in [20] is 0.323 (inactive). For the same compound, the composite z-score in assay [2] is -0.192.
On to `COCCNC(=O)OCC1CCCC2(CC(OC(=O)NCCc3ccc(F)cc3)CC(CCC(=O)N[C@@H](C)C(=O)OC)O2)O1` (stereo not given in full), for which the z-score in [1] was 0.622 (inactive); in [3], -0.577 (inactive); in [4], -0.61 (inactive); in [5], 0.958 (inactive); in assay [6], 0.565 (inactive); in assay [7] it was 0.672. Also, the z-score in assay [8] was 0.769 (inactive); in assay [9] it was 0.948 (inactive); in [10], 0.232; in [11] it was 1.26; in [12], -0.144; in assay [13], 0.0479. Besides, the z-score in assay [14] is -0.491; in assay [15], 0.253; in assay [16], -0.198; in [17], 0.836 (inactive); in [18], -0.156; in [19], -1. In addition, in [20], the z-score is 1.06 (inactive). In [2], this compound showed a composite z-score of 0.0547.
Consider `CC(C)CN1CCc2nc(-c3ccccc3)c3c(c2CC1)CO[C@@H](C)C3`, for which the z-score in assay [1] is 0.0991 (inactive); in assay [3] it was 0.82 (inactive); in assay [4] it was 0.576 (inactive); in assay [5], 0.923 (inactive); in assay [6], -0.142 (inactive); in assay [7], -0.528. Further, the z-score in assay [8] was 1.47 (inactive); in assay [9] it was -0.0482 (inactive); in assay [10], -0.334; in assay [11] it was 0.277; in assay [12] it was 0.493; in assay [13] it was -0.0216. Moreover, the z-score in assay [14] was -2.48; in assay [15], -1.32; in [16], 0.93; in assay [17] it was 0.163 (inactive); in assay [18], 0.0637; in assay [19] it was 0.75. Moreover, the z-score in [20] was 0.569 (inactive). This compound came in with a composite z-score in assay [2] of 0.0981.
Consider `CCOC(=O)[C@H](Cc1ccccc1)NC(=O)CCC1CC(OC(=O)NCCc2ccc(F)cc2)CC2(CCCC(COC(=O)NCC(c3ccccc3)c3ccccc3)O2)O1` (stereo not given in full), for which the z-score was -0.455 (inactive) in assay [1]; 14.2 (active) in [3]; 4.68 (inactive) in assay [4]; -0.261 (inactive) in assay [5]; 0.688 (inactive) in assay [6]; -0.058 in [7]. The z-score is 0.0978 (inactive) in assay [8]; -0.136 (inactive) in [9]; -0.234 in assay [10]; 0.241 in assay [11]; -0.351 in assay [12]; -1.03 in assay [13]. For the same compound, the z-score in [14] is -3.42; in [15] it was -3.75; in [16] it was 0.368; in assay [17] it was -0.88 (inactive); in [18], -1; in assay [19] it was -2.12. The z-score in assay [20] is 0.919 (inactive). The compound also returned a composite z-score in assay [2] of -0.144.

The values are drawn from PubChem BioAssay.
